Source: the supplement of paper PMC10849652
Targets with a hit are over-represented here; the source holds about 8,800 in all. About 0.5% of all pairs of compound and target were hits.

Legend:
Experiment in all cases: log2 fold change, soluble protein after heating vs DMSO (PISA); higher = thermal stabilisation; K562 lysate, 10 uM; active = over 0.2 and 3.5 SD of the protein, either way, in both replicates (recomputed)
[1] = compound: CS(=O)(=O)CCNCc1ccc(-c2ccc3ncnc(Nc4ccc(OCc5cccc(F)c5)c(Cl)c4)c3c2)o1 [lapatinib]
In short: (§1)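 Thermal stability, expressed as log-two fold change relative to solvent controls, is given from duplicates. Crude K562 extract in PBS pH 7.4 with 1 mM MgCl2, at 1 mg/mL protein, was treated with 10 μM compound for 30 min and heated in aliquots for 3 min across 48°C-58°C. After pooling, adjustment to 0.5% NP-40 at 4°C and centrifugation at 21,000xg for 90 min, supernatant protein was measured by TMTpro 16plex LC-MS/MS with channel sums equalised.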

[2] = compound: CS(=O)(=O)N1CCN(Cc2cc3nc(-c4cccc5[nH]ncc45)nc(N4CCOCC4)c3s2)CC1 [pictilisib]
In short: as §1

[3] = compound: C[C@@H](Oc1cc(-c2cnn(C3CCNCC3)c2)cnc1N)c1c(Cl)ccc(F)c1Cl [crizotinib]
In short: as §1

[4] = compound: C[C@H](C1=CC=C(C=C1)C(=O)NC2=C3C=CNC3=NC=C2)N
In short: as §1

[5] = compound: C[C@H](Nc1ncnc2nc[nH]c12)c1cc2cccc(Cl)c2c(=O)n1-c1ccccc1 [duvelisib]
In short: as §1

[6] = compound: Cc1cc(Nc2cc(CN3CCOCC3)c3nc(C)c(Cc4ccc(Cl)cc4F)n3n2)n[nH]1 [gandotinib]
In short: as §1

[7] = compound: Cc1cc(Nc2cc(N3CCN(C)CC3)nc(Sc3ccc(NC(=O)C4CC4)cc3)n2)n[nH]1 [tozasertib]
In short: as §1

[8] = compound: Cc1ccc(-n2nc(C(C)(C)C)cc2NC(=O)Nc2ccc(OCCN3CCOCC3)c3ccccc23)cc1 [doramapimod]
In short: as §1

[9] = compound: Cc1ccc(NC(=O)c2ccc(CN3CC[C@H](N(C)C)C3)c(C(F)(F)F)c2)cc1Nc1nccc(-c2cncnc2)n1 [bafetinib]
In short: as §1

[10] = compound: Cc1cccc(CC(=O)N2CCc3c2ccc(-c2cn(C)c4ncnc(N)c24)c3F)n1
In short: as §1

[11] = compound: Cc1cn(-c2cc(NC(=O)c3ccc(C)c(Nc4nccc(-c5cccnc5)n4)c3)cc(C(F)(F)F)c2)cn1 [nilotinib]
In short: as §1

[12] = compound: Cc1nc(Nc2n[nH]c3c2CN(C(=O)N[C@H](CN(C)C)c2ccccc2)C3(C)C)c2sccc2n1
In short: as §1

[13] = compound: Cc1nc(Nc2ncc(C(=O)Nc3c(C)cccc3Cl)s2)cc(N2CCN(CCO)CC2)n1 [dasatinib]
In short: as §1

[14] = compound: Cc1ncc(-c2ccnc(Nc3ccc(S(C)(=O)=O)cc3)n2)n1C(C)C
In short: as §1

[15] = compound: Cn1cc(-c2ccc3c(c2)CCN3C(=O)Cc2cccc(C(F)(F)F)c2)c2c(N)ncnc21
In short: as §1

[16] = compound: Cn1cc(CNCC2CCN(c3ncc(C(=O)NO)cn3)CC2)c2ccccc21 [quisinostat]
In short: as §1

[17] = compound: Cn1cncc1[C@@](N)(c1ccc(Cl)cc1)c1ccc2c(c1)c(-c1cccc(Cl)c1)cc(=O)n2C [tipifarnib]
In short: as §1

[18] = compound: NC(=O)Nc1cc(-c2cccc(F)c2)sc1C(=O)N[C@H]1CCCNC1
In short: as §1

[19] = compound: NC(=O)c1cnc(N[C@@H]2CCCC[C@@H]2N)nc1Nc1cccc(-n2nccn2)c1
In short: as §1

[20] = compound: NC1(c2ccc(-c3nc4ccn5c(=O)[nH]nc5c4cc3-c3ccccc3)cc2)CCC1
In short: as §1

Measured: log2 fold change

YES1 (UniProt P07947)
active: [18] 0.589
inactive: [1] 0 | [2] -0.063 | [3] -0.128 | [4] -0.101 | [5] -0.066 | [6] 0.212 | [7] -0.105 | [8] -0.005 | [9] 0.155 | [10] 0.092 | [11] 0.043 | [12] 0.008 | [13] 0.154 | [14] -0.104 | [15] -0.087 | [16] -0.084 | [17] -0.157 | [19] 0.032 | [20] 0.054

USP34 (UniProt Q70CQ2)
inactive: [1] -0.002 | [2] -0.008 | [3] -0.094 | [4] 0.03 | [5] 0.004 | [6] -0.122 | [7] 0.011 | [8] 0.01 | [9] -0.041 | [10] 0.018 | [11] -0.018 | [12] -0.002 | [13] -0.042 | [14] -0.018 | [15] 0.023 | [16] -0.041 | [17] 0.021 | [18] 0.074 | [19] 0.018 | [20] 0

USP48 isoform 8 (UniProt Q86UV5)
Sequence of UniProt Q86UV5 (Q86UV5 whole entry, looked up): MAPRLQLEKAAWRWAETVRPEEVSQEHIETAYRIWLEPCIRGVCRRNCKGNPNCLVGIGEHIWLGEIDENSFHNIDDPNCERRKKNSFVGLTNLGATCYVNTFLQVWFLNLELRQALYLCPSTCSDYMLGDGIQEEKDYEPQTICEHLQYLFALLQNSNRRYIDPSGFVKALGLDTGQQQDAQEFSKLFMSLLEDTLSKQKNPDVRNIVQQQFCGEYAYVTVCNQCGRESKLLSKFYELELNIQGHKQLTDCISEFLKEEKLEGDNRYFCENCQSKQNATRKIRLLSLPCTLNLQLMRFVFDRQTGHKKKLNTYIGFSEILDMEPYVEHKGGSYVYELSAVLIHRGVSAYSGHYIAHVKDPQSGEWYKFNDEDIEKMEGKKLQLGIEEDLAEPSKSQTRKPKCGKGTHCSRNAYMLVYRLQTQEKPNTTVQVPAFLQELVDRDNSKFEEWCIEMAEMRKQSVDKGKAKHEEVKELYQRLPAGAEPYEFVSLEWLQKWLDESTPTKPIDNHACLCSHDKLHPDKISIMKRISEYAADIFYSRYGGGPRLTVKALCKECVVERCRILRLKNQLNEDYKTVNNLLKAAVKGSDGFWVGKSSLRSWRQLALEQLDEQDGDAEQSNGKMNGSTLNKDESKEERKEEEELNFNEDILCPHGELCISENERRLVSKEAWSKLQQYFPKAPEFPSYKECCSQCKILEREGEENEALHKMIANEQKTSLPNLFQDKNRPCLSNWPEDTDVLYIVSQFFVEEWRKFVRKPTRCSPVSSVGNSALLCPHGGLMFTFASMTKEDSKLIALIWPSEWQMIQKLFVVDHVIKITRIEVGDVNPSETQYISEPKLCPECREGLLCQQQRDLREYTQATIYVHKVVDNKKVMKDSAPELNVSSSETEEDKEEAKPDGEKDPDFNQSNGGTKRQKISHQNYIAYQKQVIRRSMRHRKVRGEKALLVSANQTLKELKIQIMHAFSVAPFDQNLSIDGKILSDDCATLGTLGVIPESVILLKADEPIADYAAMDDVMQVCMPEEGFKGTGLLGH
inactive: [1] -0.01 | [2] -0.001 | [3] -0.022 | [4] -0.006 | [5] -0.001 | [6] -0.044 | [7] 0.008 | [8] 0.024 | [9] -0.027 | [10] 0.034 | [11] 0.018 | [12] 0.008 | [13] 0.001 | [14] 0 | [15] 0.015 | [16] -0.04 | [17] -0.011 | [18] 0.008 | [19] -0.001 | [20] -0.024

ZC2HC1A (UniProt Q96GY0)
Sequence of UniProt Q96GY0 (Q96GY0 whole entry, looked up): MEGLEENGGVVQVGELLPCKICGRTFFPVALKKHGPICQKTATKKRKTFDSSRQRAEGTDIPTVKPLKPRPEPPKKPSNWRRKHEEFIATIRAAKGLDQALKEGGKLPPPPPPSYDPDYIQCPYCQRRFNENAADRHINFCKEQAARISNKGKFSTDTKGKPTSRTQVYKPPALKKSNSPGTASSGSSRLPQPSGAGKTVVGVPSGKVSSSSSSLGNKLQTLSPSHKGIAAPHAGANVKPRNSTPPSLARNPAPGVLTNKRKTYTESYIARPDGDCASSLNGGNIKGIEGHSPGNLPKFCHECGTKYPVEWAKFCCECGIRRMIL
inactive: [1] 0.004 | [2] 0.056 | [3] -0.009 | [4] -0.082 | [5] 0 | [6] 0.053 | [7] 0.007 | [8] -0.021 | [9] 0.052 | [10] 0.103 | [11] 0 | [12] 0.005 | [13] -0.085 | [14] 0.002 | [15] 0.1 | [16] -0.082 | [17] -0.02 | [18] -0.014 | [19] 0.04 | [20] -0.092

ZNF217 (UniProt O75362)
Sequence of UniProt O75362 (O75362 whole entry, looked up): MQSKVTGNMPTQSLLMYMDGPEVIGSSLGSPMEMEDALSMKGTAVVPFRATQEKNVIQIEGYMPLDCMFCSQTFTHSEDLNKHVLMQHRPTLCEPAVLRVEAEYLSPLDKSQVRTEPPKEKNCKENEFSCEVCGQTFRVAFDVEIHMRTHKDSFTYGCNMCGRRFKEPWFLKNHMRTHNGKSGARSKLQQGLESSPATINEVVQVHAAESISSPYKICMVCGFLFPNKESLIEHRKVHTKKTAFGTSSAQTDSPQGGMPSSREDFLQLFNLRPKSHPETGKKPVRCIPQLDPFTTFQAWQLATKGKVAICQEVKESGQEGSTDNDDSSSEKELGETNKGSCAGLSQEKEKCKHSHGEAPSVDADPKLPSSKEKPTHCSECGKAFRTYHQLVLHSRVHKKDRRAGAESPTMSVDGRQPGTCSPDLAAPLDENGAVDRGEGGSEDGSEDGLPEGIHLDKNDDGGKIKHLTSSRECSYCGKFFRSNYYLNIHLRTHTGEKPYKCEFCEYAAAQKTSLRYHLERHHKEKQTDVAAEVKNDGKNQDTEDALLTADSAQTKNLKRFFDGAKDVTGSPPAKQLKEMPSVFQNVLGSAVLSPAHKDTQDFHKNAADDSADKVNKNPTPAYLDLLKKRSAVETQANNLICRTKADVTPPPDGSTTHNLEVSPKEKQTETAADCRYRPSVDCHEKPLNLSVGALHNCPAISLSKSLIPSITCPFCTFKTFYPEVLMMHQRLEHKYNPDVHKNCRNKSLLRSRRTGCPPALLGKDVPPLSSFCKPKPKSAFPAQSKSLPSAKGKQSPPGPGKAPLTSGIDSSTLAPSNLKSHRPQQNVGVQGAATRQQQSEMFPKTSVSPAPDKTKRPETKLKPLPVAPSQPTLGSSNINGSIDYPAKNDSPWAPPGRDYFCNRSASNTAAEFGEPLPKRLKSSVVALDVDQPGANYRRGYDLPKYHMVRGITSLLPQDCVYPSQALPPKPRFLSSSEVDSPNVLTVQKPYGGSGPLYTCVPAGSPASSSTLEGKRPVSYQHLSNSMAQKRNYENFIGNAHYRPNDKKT
inactive: [1] -0.02 | [2] 0.059 | [3] -0.025 | [4] -0.045 | [5] -0.011 | [6] -0.009 | [7] 0.044 | [8] 0.004 | [9] 0.037 | [10] 0.052 | [11] 0.06 | [12] 0.026 | [13] 0.001 | [14] 0.054 | [15] -0.057 | [16] -0.179 | [17] -0.086 | [18] 0.014 | [19] 0.021 | [20] -0.075

XPO1 (UniProt O14980)
inactive: [1] -0.039 | [2] 0 | [3] -0.034 | [4] -0.037 | [5] -0.026 | [6] -0.043 | [7] 0.021 | [8] -0.001 | [9] -0.02 | [10] 0.07 | [11] 0.011 | [12] -0.011 | [13] -0.038 | [14] -0.014 | [15] 0.021 | [16] -0.007 | [17] -0.009 | [18] 0.021 | [19] 0.011 | [20] 0.006

YME1L1 (UniProt Q96TA2)
inactive: [1] -0.025 | [2] -0.034 | [3] -0.073 | [4] 0.01 | [5] -0.017 | [6] -0.112 | [7] 0.048 | [8] -0.023 | [9] -0.024 | [10] 0.055 | [11] 0.011 | [12] -0.06 | [13] 0 | [14] 0.026 | [15] -0.044 | [16] -0.045 | [17] -0.019 | [18] 0.016 | [19] 0.06 | [20] -0.059

ZNF346 (UniProt Q9UL40)
inactive: [1] 0.01 | [2] -0.008 | [3] 0.009 | [4] -0.01 | [5] -0.009 | [6] -0.026 | [7] 0.005 | [8] 0.02 | [9] -0.043 | [10] -0.072 | [11] -0.005 | [12] 0.02 | [13] -0.099 | [14] 0.021 | [15] 0.014 | [16] -0.014 | [17] 0.015 | [18] 0.005 | [19] 0.011 | [20] 0.01

XPNPEP1 isoform 3 (UniProt Q9NQW7)
inactive: [1] -0.017 | [2] -0.02 | [3] -0.008 | [4] 0.001 | [5] 0.049 | [6] 0.002 | [7] -0.024 | [8] -0.003 | [9] -0.021 | [10] 0.018 | [11] 0.022 | [12] 0.016 | [13] -0.049 | [14] -0.004 | [15] 0.014 | [16] 0.024 | [17] 0.011 | [18] 0.007 | [19] -0.005 | [20] -0.023

WDR20 isoform 7 (UniProt Q8TBZ3)
Sequence of UniProt Q8TBZ3 (Q8TBZ3 whole entry, looked up): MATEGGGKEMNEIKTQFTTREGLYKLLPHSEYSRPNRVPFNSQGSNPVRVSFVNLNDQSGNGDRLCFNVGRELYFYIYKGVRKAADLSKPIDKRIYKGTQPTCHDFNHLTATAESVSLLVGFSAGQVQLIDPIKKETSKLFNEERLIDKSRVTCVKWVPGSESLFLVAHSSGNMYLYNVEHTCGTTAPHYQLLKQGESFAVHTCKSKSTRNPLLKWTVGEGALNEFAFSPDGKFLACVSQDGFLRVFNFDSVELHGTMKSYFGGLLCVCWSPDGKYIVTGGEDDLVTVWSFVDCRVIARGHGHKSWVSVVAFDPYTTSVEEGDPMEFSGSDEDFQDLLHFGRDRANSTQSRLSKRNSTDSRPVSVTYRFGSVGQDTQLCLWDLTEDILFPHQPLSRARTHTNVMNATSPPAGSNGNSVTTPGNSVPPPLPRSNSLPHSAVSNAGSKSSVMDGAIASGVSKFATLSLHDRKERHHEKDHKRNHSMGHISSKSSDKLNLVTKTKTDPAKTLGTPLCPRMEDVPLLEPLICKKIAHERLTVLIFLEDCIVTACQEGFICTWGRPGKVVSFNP
active: [4] -0.416
inactive: [1] 0.015 | [2] -0.006 | [3] -0.069 | [5] 0.043 | [6] -0.009 | [7] 0 | [8] -0.022 | [9] 0.07 | [10] 0.081 | [11] -0.001 | [12] 0.029 | [13] 0.055 | [14] -0.229 | [15] 0.038 | [16] 0.027 | [17] -0.174 | [18] 0.009 | [19] -0.026 | [20] -0.042

ZMYM1 (UniProt Q5SVZ6)
Sequence of UniProt Q5SVZ6 (Q5SVZ6 whole entry, looked up): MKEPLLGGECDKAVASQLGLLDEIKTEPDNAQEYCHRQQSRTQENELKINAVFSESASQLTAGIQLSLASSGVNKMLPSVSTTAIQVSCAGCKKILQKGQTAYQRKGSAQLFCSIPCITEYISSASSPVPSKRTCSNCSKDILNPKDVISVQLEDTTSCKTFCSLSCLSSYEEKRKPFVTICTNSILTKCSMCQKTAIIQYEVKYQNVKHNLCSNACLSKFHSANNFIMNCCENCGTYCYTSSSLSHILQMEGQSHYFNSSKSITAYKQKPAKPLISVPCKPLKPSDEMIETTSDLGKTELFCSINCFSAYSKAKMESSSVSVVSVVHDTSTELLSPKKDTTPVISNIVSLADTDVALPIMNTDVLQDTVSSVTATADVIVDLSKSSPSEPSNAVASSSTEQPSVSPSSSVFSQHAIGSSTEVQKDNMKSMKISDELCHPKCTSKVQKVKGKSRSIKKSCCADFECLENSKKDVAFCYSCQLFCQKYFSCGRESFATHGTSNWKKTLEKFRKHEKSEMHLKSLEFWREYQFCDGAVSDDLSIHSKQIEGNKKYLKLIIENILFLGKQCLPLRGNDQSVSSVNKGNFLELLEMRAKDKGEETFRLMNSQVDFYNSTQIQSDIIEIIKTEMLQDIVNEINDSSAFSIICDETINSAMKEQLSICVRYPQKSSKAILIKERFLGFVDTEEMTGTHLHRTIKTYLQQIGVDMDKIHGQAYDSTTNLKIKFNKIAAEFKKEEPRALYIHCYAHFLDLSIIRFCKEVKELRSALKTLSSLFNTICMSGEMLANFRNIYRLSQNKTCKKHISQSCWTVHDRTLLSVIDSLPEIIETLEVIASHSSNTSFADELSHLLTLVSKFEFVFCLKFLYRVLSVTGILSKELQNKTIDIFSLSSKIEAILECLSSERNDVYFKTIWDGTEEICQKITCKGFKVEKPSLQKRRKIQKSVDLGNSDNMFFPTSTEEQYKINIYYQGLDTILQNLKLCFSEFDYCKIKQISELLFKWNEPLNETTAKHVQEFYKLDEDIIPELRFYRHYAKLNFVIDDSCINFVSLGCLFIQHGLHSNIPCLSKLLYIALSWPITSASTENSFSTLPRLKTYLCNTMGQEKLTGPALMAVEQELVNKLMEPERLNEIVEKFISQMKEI
inactive: [1] 0.101 | [2] -0.037 | [3] -0.008 | [5] -0.04 | [6] 0.226 | [7] -0.021 | [8] 0 | [9] -0.097 | [11] 0.023 | [12] -0.036 | [13] 0.006 | [14] -0.019 | [15] 0.007 | [16] -0.08 | [17] -0.012 | [18] 0.03 | [19] 0.003 | [20] 0.028
active: [4] -0.25 | [10] 0.284

VPS11 (UniProt Q9H270)
inactive: [1] -0.025 | [2] -0.027 | [3] -0.029 | [4] -0.008 | [5] -0.04 | [6] -0.083 | [7] 0.024 | [8] 0.039 | [9] -0.077 | [10] 0.065 | [11] -0.007 | [12] -0.008 | [13] -0.003 | [14] -0.018 | [15] -0.002 | [16] -0.055 | [17] -0.002 | [18] 0.06 | [19] -0.003 | [20] 0.003

VRK1 (UniProt Q99986)
Sequence of UniProt Q99986 (Q99986 whole entry, looked up): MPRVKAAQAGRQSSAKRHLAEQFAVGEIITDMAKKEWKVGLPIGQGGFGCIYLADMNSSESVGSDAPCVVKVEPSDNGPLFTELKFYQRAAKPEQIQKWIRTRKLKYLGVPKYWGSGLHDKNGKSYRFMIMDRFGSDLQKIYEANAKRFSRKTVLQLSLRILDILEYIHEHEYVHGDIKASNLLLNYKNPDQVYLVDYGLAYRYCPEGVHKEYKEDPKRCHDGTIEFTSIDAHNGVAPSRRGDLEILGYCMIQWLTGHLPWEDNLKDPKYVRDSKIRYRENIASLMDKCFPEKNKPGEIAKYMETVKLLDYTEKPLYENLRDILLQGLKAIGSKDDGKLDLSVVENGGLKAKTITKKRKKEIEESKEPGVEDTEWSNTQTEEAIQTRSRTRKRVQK
inactive: [1] -0.005 | [2] 0.002 | [3] -0.023 | [4] 0.172 | [5] 0.013 | [6] -0.078 | [7] -0.052 | [8] -0.052 | [9] -0.042 | [10] -0.014 | [11] -0.002 | [12] 0 | [13] -0.001 | [14] 0.005 | [15] 0.032 | [16] -0.059 | [17] -0.018 | [18] 0.015 | [19] 0.003 | [20] -0.046

YDJC (UniProt A8MPS7)
inactive: [1] -0.003 | [2] -0.016 | [3] 0.022 | [4] -0.031 | [5] -0.044 | [6] 0.02 | [7] 0.022 | [8] 0.025 | [9] -0.017 | [10] -0.033 | [11] -0.027 | [12] 0.045 | [13] -0.1 | [14] -0.044 | [15] -0.02 | [16] -0.03 | [17] -0.045 | [18] -0.001 | [19] 0.021 | [20] 0.074

ZDHHC18 (UniProt Q9NUE0)
Sequence of UniProt Q9NUE0 (Q9NUE0 whole entry, looked up): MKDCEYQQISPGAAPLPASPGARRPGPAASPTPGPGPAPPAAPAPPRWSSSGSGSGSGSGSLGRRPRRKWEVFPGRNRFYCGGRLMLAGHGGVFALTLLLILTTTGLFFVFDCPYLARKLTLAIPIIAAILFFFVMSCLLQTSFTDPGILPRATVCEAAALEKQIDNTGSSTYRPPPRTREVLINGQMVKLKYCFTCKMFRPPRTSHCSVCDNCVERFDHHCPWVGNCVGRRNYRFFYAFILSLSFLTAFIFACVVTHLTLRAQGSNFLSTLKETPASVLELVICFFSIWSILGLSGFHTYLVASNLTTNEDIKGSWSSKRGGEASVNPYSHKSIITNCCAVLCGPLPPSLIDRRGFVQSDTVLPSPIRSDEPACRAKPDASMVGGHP
inactive: [1] 0.029 | [2] 0.078 | [3] -0.023 | [4] -0.017 | [5] 0.013 | [6] -0.149 | [7] -0.061 | [8] 0.054 | [9] -0.068 | [10] -0.11 | [11] 0.067 | [12] -0.329 | [13] 0.176 | [14] -0.047 | [15] -0.158 | [16] -0.008 | [17] 0.177 | [18] 0.008 | [19] 0.059 | [20] 0.067

YTHDC2 (UniProt Q9H6S0)
inactive: [1] -0.029 | [2] -0.007 | [3] -0.042 | [4] 0.023 | [5] 0.032 | [6] -0.013 | [7] -0.03 | [8] 0.007 | [9] -0.022 | [10] -0.066 | [11] 0.006 | [12] -0.001 | [13] -0.043 | [14] 0.03 | [15] 0.03 | [16] -0.046 | [17] 0.022 | [18] 0.06 | [19] -0.007 | [20] -0.054
